# Screening data from PubChem.
# Rows were chosen to be rich in hits. Some 21% of all compounds tested hit in one or more screens of this group.
# Pf growth 48h: P. falciparum growth inhibition at 48 hours (one generation). P. falciparum luciferase growth in erythrocytes, 48 h. Potency, µM (top dose mostly 28.7 µM), hits mostly inhibitors. 5.9% of 310,000 active. AID 504832
#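 Firefly luciferase activity from engineered P. falciparum reports growth; inhibitors lower the luminescent signal. Cultures contained 2% hematocrit erythrocytes at 0.1% final parasitemia.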
# Shiga toxin inh: blocks Shiga toxin action in Vero cells; Vero cells, Shiga toxin protein synthesis inhibition reporter; inhibition, % at 38.7 µM; 9.2% of 290,000 active; AID 2315; in the data active = inhibition mostly above about 28%, no sharp cut-off; inactive = mostly below about 43%
# Pf growth 96h: P. falciparum growth inhibition at 96 hour, primary screen for plastid delayed-death inhibitors. P. falciparum luciferase reporter growth, 96 h. Potency, µM (series often up to 28.7 µM), actives largely listed as inhibitors. 6.9% of 320,000 active. AID 504834
#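 P. falciparum expressing integrated firefly luciferase, in erythrocytes at 2% hematocrit, 0.05% parasitemia, incubated with compounds 96 h at 37 C, 5% CO2. Growth inhibition read as loss of luminescence; two-generation exposure targets delayed-death apicoplast inhibitors.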
# Sm TGR block: inhibitors of Schistosoma mansoni thioredoxin glutathione reductase. Q962Y6. purified TGR, DTNB reduction, TNB absorbance 405 nm. Potency, µM (doses to about 114 µM), usual class: inhibitors. 3% of 360,000 active. AID 485364; note: nearly all actives have a fitted effect of over 60% in size
#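 First, TGR (20 nM dispensed) and NADPH were mixed with compound. Second, a 15 min room-temperature incubation followed. Third, further NADPH and then DTNB were added to start the reaction. Finally, TNB absorbance was monitored kinetically.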
# NS1 inh: inhibitors of influenza NS1 protein function; Potency, µM (titrated, usually from 46.1 µM); 0.4% of 270,000 active; AID 2326; calls by dose curve; note: actives are rising curves; nearly all actives have a fitted effect of over 50% in size
#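 Read-out: OD600 growth recovery of NS1-expressing budding yeast. Cells grown overnight at 30C in -URA glucose medium, washed, resuspended and diluted 1:100 in 2% galactose assay medium, pH 6.0. Same strain lacking NS1 served as positive control.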
# CHX counter: counter-screen for Shiga toxin inhibitors: cycloheximide protein synthesis inhibition; cell reporter, cycloheximide protein synthesis inhibition counterscreen; max response, %; 12% of 300,000 active; AID 2314; in the data active = max response mostly above about 13%, no sharp cut-off; inactive = mostly below about 14%; note: read at 38.3 µM for the half of the compounds with a filed dose
# Numbers stand for hits; - = inactive; ? = inconclusive; . = no result given; [ ] = another dose, or the depositor's remark. Unless noted, calls come from the whole dose curve; as a rule, active = well fitted curve in the direction sought with a large enough effect; inconclusive = small, poorly fitted or top-dose-only effect, or another doubt; inactive = no such curve, though single readings can be large; an effect the other way counts as inactive or inconclusive.
SMILES,Pf growth 48h,Shiga toxin inh,Pf growth 96h,Sm TGR block,NS1 inh,CHX counter
CCN(CC)C(C(=O)Nc1ccc(C(C)C)cc1)c1ccc2c(c1)OCO2 (centres undefined),8.3µM,-,-,-,-,-
CCCC(=O)Nc1nnc(S(=O)(=O)N(C)Cc2ccco2)s1,-,-,-,4.5µM,-,-
COc1cccc2c1cc1c(=O)n(CC(=O)NCc3ccc(N(C)C)cc3)nc(C)n12,.,.,.,-,.,.
COc1ccc2c(c1)c1c(c(=O)n(-c3cccc(Cl)c3)c(=O)n1C)n2C,.,.,.,-,.,.
CCC(=O)NC(=S)Nc1cccc(C(C)=O)c1,-,-,-,-,-,-
O=C1CN(c2ccc(Cl)cc2)C2(CCCCC2)S1,-,-,-,-,-,-
Cc1ccc(C(=O)N2CCC3(CC2)Oc2ccc(F)cc2C(=O)C32CC(c3ccc(Cl)cc3)=NO2)s1 (centres undefined),?,-,?,-,-,-
CCC1CSC(Nc2ccc(C(=O)/C=C/c3ccc(Br)cc3)cc2)=N1 (centres undefined),?,56.9,?,-,?,48.9
Cn1c(CN2CCCC2)nc2cc(NS(=O)(=O)c3ccccc3)ccc21,-,-,-,-,-,-
Nc1nc(SCC(=O)Nc2cccc(Oc3ccccc3)c2)n[nH]1,-,-,-,-,-,-
O=C(NCCNc1ccc2ccccc2c1)c1cccn2c(=O)c3sccc3nc12,?,-,1.9µM,-,.,-
Cc1cccc(CC(=O)OCn2nnc3ccccc3c2=O)c1,-,-,-,-,-,-
Cc1cc(=O)n2[nH]c(-c3ccc(Cl)cc3)cc2n1,?,81.7,?,-,-,35.6
CCOC(=O)c1[nH]c(C)c(C(=O)OCC(=O)N2CCc3ccccc32)c1C,.,-,?,-,-,-
CC(CN1CCCCC1)NC(=O)c1cc(-c2ccccn2)nc2ccc(Cl)cc12 (centres undefined),?,-,-,-,-,-
Cc1cccc2nc(-c3ccco3)c(Nc3ccc4c(c3)OCO4)n12,?,-,?,?,.,31
CN(CC(=O)Nc1cccc2ccccc12)C(=O)c1ccc(F)cc1F,-,.,-,-,.,.
Cn1nccc1C(=O)NC1CCCc2c1cnn2-c1ccc(C(C)(C)C)cc1 (centres undefined),-,-,-,?,-,-
O=C(NNC(=O)C1CCC1)c1ccc(Cl)cc1,-,-,-,-,-,-
CC(NC(=O)C(=O)NN=C1CCCCCCC1)c1ccccc1 (centres undefined),-,-,-,-,-,-
COc1ccc(NC(=O)CC2C(=O)N(c3ccc(OC)cc3)C(=O)N2C2CCCCC2)cc1 (centres undefined),.,.,.,56µM,.,.
Cc1cc(C)c(S(=O)(=O)NCC(c2cccs2)S(=O)(=O)c2ccccc2)c(C)c1 (centres undefined),.,.,.,0.316µM,.,.
CCCOc1ccc(C(=O)CCC(=O)OCC(=O)N(C)c2c(N)n(Cc3ccccc3)c(=O)[nH]c2=O)cc1,-,-,-,-,-,-
COc1cc(-c2cc(C(=O)Nc3ccc(N4CCOCC4)cc3)c3ccccc3n2)cc(OC)c1OC,10µM,-,5.9µM,-,-,-
CCOC(=O)c1ccccc1NC(=O)COC(=O)c1c(CC)noc1C,-,.,?,-,.,.
SMILES,Pf growth 48h,Shiga toxin inh,Pf growth 96h,Sm TGR block,NS1 inh,CHX counter
Oc1[nH]c2ccccc2c1C=Nc1ccc2c(c1)OCO2,-,68.0,?,-,-,64.9
COc1ccc(-c2ccc(OC)cc2)cc1,?,-,-,-,.,34
Cc1cccc(OCc2nnc(SCCC(=O)O)n2-c2ccccc2)c1,-,.,?,79µM,-,-
CCOc1ccc2nc(NC(=O)c3nc(SCc4ccccc4C)ncc3Cl)sc2c1,.,.,.,-,.,.
Cc1cc(C(=O)O)ccc1N/C=C1\CCCC(C)C1=O (centres undefined),-,-,.,-,-,-
NC(Cc1ccccc1)C(O)c1ccco1 (centres undefined),.,-,.,.,.,-
N#CC1=C(N)Oc2cc(O)ccc2C1c1cccs1 (centres undefined),.,-,.,-,-,-
Cc1nnc(Nc2ccc(S(N)(=O)=O)cc2)c2ccccc12,-,.,?,-,-,-
CC(=C/c1ccccc1)/C=N/NC(=O)c1ccc2nc[nH]c2c1,-,51,?,-,-,17
CCOC(=O)CSc1nnc(-c2c[nH]c3ccccc23)o1,?,-,?,-,-,-
Cc1ccc(NC(=O)c2c(C)nc(Nc3nc4ccccc4o3)nc2C)cc1,-,-,-,-,-,-
O=C(N/N=C/C=C/c1ccco1)c1ccccc1Cl,-,-,-,?,.,-
Cc1ccnc(NC(=O)c2ccc(Cl)s2)c1,-,70,-,-,-,53
CC(C(=O)Nc1ccc2c(c1)OCCO2)c1ccc([N+](=O)[O-])cc1 (centres undefined),3.3µM,-,-,-,-,-
COc1cc(NC(=O)Cn2nc(C(F)(F)F)c3c2CCCC3)cc(OC)c1OC,10µM,-,.,-,-,-
Fc1ccccc1-c1nc2ccccc2[nH]1,-,111,13µM,-,-,39
Cc1ccc(C)c(NC(=O)Cn2cc(C(=O)c3ccncc3)c(=O)c3cc(F)ccc32)c1,.,.,.,-,.,.
CCOC(=O)c1c(NC(=O)c2ccco2)sc2c1CCCCC2,.,-,-,-,-,-
CCCCOC(C)n1cc(F)c(=O)[nH]c1=O (centres undefined),-,-,?,-,-,-
CCn1c(C)nnc1SCC(=O)Nc1ccc2c(c1)OCCO2,-,-,-,-,-,13
COc1cccc(C(=O)c2cc3cc(Cl)ccc3[nH]2)c1,-,42,?,-,-,38
O=C(Nc1ccc2c(c1)OCCO2)C1CCN(C(=O)c2ccc(Br)cc2)CC1,-,-,2.62µM,-,-,17.7
O=C(Nc1ccc(F)cc1)C1CCN(S(=O)(=O)c2ccc3[nH]c(=O)oc3c2)CC1,-,-,13µM,-,-,-
CCc1ccc(S(=O)(=O)c2cn(CC(=O)Nc3ccc(C)cc3)c3ccccc3c2=O)cc1,.,.,.,-,.,.
O=C(O)C[C@@H](C(=O)O)c1ccccc1[N+](=O)[O-],.,.,.,.,-,.
COc1ccccc1/C=C/C(=O)c1c2c(c(C)[nH]c1=O)CCCC2,?,-,?,44.7µM,-,-
COc1ccc(CN2C(=O)CS/C2=N/N=C/c2ccccc2)cc1,-,-,-,-,-,-
CSc1cccc(NS(=O)(=O)c2ccc(-c3coc(C)n3)cc2)c1,-,-,4.7µM,-,-,-
Cc1ccc(CN2CCSc3ccc(C(=O)Nc4cc(C)cc(C)c4)cc32)cc1,.,.,.,-,.,.
